Experiment [1] can be described thus: optical density shifts of acrAB sulA E. coli – strain DRC41, OD650, 48 h, E. coli filamentation inducer project, primary screen (AID 1152).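 Also: E. coli MC1000 strain DRC41 lacking acrAB efflux pump and sulA.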 As to conditions: higher = more signal, called active from +8 up or from −8 down.
Experiment [2] is described as follows: probe aLefty1 binding on compound microarray – biochemical, small-molecule microarray, 635/667 nm fluorescence, primary screen (AID 1153).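 Also: score merges spot fluorescence with signal-to-noise ratio from the scanned slide images.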 As to conditions: higher = more signal.
A short description of experiment [3]: plasmodial surface anion channel blockers, osmotic lysis – cell-based, P. falciparum Indochina, OD700, 1 h, primary screen (AID 1154). As to conditions: P. falciparum Indochina infected RBC osmotic lysis, higher = more signal, called active from +8 up or from −8 down.
Experiment [4] can be described thus: plasmodial surface anion channel blockers, osmotic lysis – cell-based, P. falciparum Indochina, OD700, 2 h, primary screen (AID 1155).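 Also: lysis reports solute entry through the parasite surface anion channel PSAC.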 As to conditions: P. falciparum Indochina infected erythrocytes, higher = more signal, called active from +8 up or from −8 down.
Experiment [5] can be described thus: changes in parasitized red cell lysis, either direction – P. falciparum Indochina, OD700, 3 h, PSAC antagonist project, primary screen (AID 1156). To be noted: P. falciparum-infected erythrocytes, osmotic lysis, higher = more signal, called active from +8 up or from −8 down.
Experiment [6] in a line: plasmodial surface anion channel blockers, osmotic lysis – cell-based, P. falciparum Indochina, OD700, 18 h, primary screen (AID 1157). To be noted: P. falciparum Indochina infected erythrocytes, osmotic lysis OD700, 18 h; higher = more signal, called active from +8 up or from −8 down.
The nature of experiment [7]: S6 kinase pathway phospho-S6 level changes – cell-based, A549, cytoblot, luminescence, serum-stimulated, primary screen (AID 1158).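 Also: serum-stimulated A549 lung adenocarcinoma cells; signal is phosphorylated S6 detected by cytoblot immunostaining with HRP secondary.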 As to conditions: 5 h, higher = more signal.
For experiment [8], the target named is NADPH oxidase 2 (Homo sapiens) (UniProt P04839). In words: compounds shifting NOX2 Amplex Red fluorescence – cell-based, HEK293-NOX2, PMA-stimulated, NOX inhibitor project, primary screen (AID 1159). Also: test concentration not given here. To be noted: 45 min, higher = more signal, called active from +8 up or from −8 down.
Chain of NADPH oxidase 2 (Homo sapiens) (P04839 whole entry, looked up): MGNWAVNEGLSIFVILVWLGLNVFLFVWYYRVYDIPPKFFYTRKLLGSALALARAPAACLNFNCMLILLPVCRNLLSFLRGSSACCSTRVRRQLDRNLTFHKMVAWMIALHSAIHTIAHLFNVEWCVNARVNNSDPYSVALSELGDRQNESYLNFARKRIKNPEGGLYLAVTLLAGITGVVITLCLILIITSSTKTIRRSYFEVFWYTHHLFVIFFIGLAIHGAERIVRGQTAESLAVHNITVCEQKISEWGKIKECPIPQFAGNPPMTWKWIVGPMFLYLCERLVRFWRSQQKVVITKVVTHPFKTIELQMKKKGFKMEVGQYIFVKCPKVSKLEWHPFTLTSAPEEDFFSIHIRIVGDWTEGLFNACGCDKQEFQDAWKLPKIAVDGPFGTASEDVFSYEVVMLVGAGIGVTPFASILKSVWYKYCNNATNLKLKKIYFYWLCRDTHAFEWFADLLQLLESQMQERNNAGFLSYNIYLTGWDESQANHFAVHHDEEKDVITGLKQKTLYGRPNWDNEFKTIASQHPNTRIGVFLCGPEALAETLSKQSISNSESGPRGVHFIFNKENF
The target of experiment [9] is NADPH oxidase 4 (Homo sapiens) (UniProt Q9NPH5). As to the kind of experiment: compounds shifting NOX4 Amplex Red fluorescence – cell-based, HEK293-NOX4, tetracycline-induced, NOX inhibitor project, primary screen (AID 1160). To be noted: HEK293-NOX4, Amplex Red H2O2 fluorescence, 45 min; higher = more signal, called active from +8 up or from −8 down.
Chain of NADPH oxidase 4 (Homo sapiens) (Q9NPH5 whole entry, looked up): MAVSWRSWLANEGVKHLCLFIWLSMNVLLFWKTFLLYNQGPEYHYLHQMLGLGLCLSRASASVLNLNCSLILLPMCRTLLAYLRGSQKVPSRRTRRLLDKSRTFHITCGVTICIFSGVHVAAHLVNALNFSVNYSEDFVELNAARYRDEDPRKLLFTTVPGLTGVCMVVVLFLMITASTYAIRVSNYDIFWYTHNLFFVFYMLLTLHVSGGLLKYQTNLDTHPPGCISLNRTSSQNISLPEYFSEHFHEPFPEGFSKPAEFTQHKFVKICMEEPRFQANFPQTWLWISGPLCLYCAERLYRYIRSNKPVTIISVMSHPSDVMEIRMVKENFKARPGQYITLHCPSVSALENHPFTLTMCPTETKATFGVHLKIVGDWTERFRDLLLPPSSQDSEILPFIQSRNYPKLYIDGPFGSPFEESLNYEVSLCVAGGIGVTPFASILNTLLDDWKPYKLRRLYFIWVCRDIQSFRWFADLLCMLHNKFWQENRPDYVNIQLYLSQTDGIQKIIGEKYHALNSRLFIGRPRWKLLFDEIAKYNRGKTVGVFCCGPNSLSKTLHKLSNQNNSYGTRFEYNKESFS
Experiment [10] addresses NADPH oxidase 5 (Homo sapiens) (UniProt Q96PH1). In words: compounds shifting NOX5 Amplex Red fluorescence – cell-based, HEK293-NOX5, NOX inhibitor project, primary screen (AID 1161). To be noted: HEK293-NOX5, ionomycin, 45 min, higher = more signal.

Active and inactive are the calls of the source.

Chain of NADPH oxidase 5 (Homo sapiens) (Q96PH1 whole entry, looked up): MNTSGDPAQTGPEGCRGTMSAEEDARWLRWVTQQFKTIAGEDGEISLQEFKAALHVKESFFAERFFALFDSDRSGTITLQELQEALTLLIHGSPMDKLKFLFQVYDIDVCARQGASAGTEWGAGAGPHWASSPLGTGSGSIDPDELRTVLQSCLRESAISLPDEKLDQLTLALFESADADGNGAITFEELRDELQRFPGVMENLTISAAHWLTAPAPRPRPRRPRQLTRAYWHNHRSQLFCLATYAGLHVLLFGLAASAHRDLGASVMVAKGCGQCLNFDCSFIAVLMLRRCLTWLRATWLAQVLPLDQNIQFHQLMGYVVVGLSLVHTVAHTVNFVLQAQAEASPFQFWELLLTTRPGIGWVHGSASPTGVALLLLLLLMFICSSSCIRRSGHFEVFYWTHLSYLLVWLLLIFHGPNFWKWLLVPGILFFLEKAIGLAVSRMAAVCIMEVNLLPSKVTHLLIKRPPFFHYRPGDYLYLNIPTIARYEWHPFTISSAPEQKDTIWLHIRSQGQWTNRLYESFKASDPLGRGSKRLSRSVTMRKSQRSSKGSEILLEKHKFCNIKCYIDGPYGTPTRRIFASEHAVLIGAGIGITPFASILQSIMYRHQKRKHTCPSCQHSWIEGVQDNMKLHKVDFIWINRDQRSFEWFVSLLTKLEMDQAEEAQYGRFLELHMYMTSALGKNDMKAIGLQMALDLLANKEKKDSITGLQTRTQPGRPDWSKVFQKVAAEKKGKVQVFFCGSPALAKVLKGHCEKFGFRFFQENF

With `COC(=O)[C@@]1(Cc2ccc(F)cc2)[C@H]2c3cc(C(=O)N4CCCC4)n(Cc4ccc(Cl)c(C(F)(F)F)c4)c3C[C@H]2CN1C(=O)c1ccccc1`, the z-score in [1] is -1.31 (inactive); in [3] it was 3.16 (inactive); in [4] it was 0.895 (inactive); in experiment [5] it was 0.923 (inactive); in [6] it was 1.21 (inactive); in experiment [7], -0.256. Also, the z-score was 0.71 (inactive) in experiment [8], 0.705 (inactive) in [9] and 1.31 in experiment [10]. The compound further registered a composite z-score in experiment [2] of 1.99.

For `Cc1ccc(S[C@]2(C(=O)NCC(C)C)CC(=O)N(Cc3ccccc3)[C@@H]2c2ccc(CO)cc2)cc1`, the z-score was -0.747 (inactive) in experiment [1]; 2.36 (inactive) in experiment [3]; 0.522 (inactive) in experiment [4]; -0.111 (inactive) in experiment [5]; 0.451 (inactive) in [6]; 0.138 in [7]. For the same compound, the z-score was -0.336 (inactive) in [8], 0.361 (inactive) in [9] and 0.499 in [10]. In experiment [2], this compound showed a composite z-score of 0.171.

On to `CN(C)CCCC[C@@H]1NC(=O)[C@@H]2C[C@H](C(=O)NCc3ccc(F)cc3)[C@H](c3cccc(OCCO)c3)N2C1=O`, for which the z-score in experiment [1] was -0.179 (inactive); in [3], 5.87 (inactive); in experiment [4], 0.995 (inactive); in experiment [5], -1.39 (inactive); in experiment [6] it was 0.546 (inactive); in experiment [7], 0.612. Moreover, the z-score in [8] is 1.85 (inactive); in experiment [9], 1.37 (inactive); in experiment [10], 1.55. Moreover, in experiment [2], the composite z-score came out at 0.19.

For `C=C(COC)C(=O)CC[C@@H](OC(=O)c1ccccc1-c1ccccc1C(=O)O)c1ccc(CO)o1`, the z-score in experiment [1] is -0.448 (inactive); in [3] it was 0.508 (inactive); in experiment [4], 0.802 (inactive); in [5], -2.11 (inactive); in [6] it was 0.698 (inactive); in [7] it was -1. Also, the values for the z-score in experiment [8], in experiment [9] and in [10] were -3.41 (inactive), -1.58 (inactive) and -3.07, respectively. The compound further registered a composite z-score in experiment [2] of -0.0032.

With `C=C[C@H](C)[C@H](O)c1ccc(OCCO)cc1`, the z-score in experiment [1] was 1.05 (inactive); in experiment [3], 1.09 (inactive); in experiment [4], 0.521 (inactive); in experiment [5], 1.62 (inactive); in [6], 0.402 (inactive); in experiment [7], 0.156. The z-score in experiment [8] was 0.218 (inactive); in [9], -0.187 (inactive); in [10], -0.112. Besides, the composite z-score in [2] was -0.553.

With `CCN(CC)c1ccc(N2CC=CC34O[C@@H]5/C=C\CCC(C)OC(=O)C5[C@H]3C(=O)N(CCCCCCO)[C@@H]4C2=O)cc1` (stereo not given in full), the z-score in [1] is 0.699 (inactive); in experiment [3], -0.37 (inactive); in experiment [4], 0.0486 (inactive); in experiment [5], -0.383 (inactive); in experiment [6], 0.33 (inactive); in experiment [7] it was 1.35. The z-score in experiment [8] is -0.315 (inactive); in [9], -0.0195 (inactive); in experiment [10] it was 0.813. The composite z-score in experiment [2] is -0.464.

For the compound `Cc1ccc([C@H]2C(C(=O)O)=C[C@@H](C(C)C)N2S(=O)(=O)c2ccc(C)cc2)cc1`, the z-score in [1] is -1.01 (inactive); in experiment [3], 0.297 (inactive); in [4], 0.711 (inactive); in experiment [5], -0.539 (inactive); in [6] it was 0.734 (inactive); in experiment [7], -0.365. For the same compound, the z-score in experiment [8] is 0.79 (inactive); in experiment [9], -1.06 (inactive); in experiment [10] it was -0.32. This compound returned a composite z-score in experiment [2] of 0.121.

For the compound `C=C[C@H](OC)[C@@H](OC(=O)Nc1ccc(SC)cc1)c1ccc(OCCO)cc1`, the z-score in experiment [1] was -0.356 (inactive); in experiment [3], 26 (active); in [4] it was 15.7 (active); in [5], 2.51 (inactive); in experiment [6] it was 1.82 (inactive); in experiment [7], 0.306. In addition, the figures for the z-score in experiment [8], in experiment [9] and in experiment [10] were 0.228 (inactive), 0.103 (inactive) and 0.99, respectively. Also, the composite z-score in experiment [2] is -0.101.

Turning to `CCOC(=O)C=Cc1cccc(OC)c1O`, the z-score in [1] is -0.572 (inactive); in experiment [3], 21.2 (active); in experiment [4], 2.21 (inactive); in [5], 0.957 (inactive); in [6], -1.28 (inactive); in experiment [7], 1.73. Also, the z-score in experiment [8] is -5.37 (inactive); in experiment [9], -5.92 (inactive); in [10], -6.34. Moreover, the composite z-score in experiment [2] is -0.184.

For `CCCCC(=O)N(Cc1ccccc1F)[C@@H]1CC(C(=O)NCCO)=C[C@H](Oc2c(I)cc(CO)cc2OC)[C@H]1O`, the z-score is 0.381 (inactive) in experiment [1]; 5.42 (inactive) in experiment [3]; 3.13 (inactive) in [4]; 2.17 (inactive) in experiment [5]; 1.48 (inactive) in experiment [6]; 0.245 in experiment [7]. The values for the z-score in experiment [8], in experiment [9] and in [10] were 1.27 (inactive), 0.438 (inactive) and -3.95, respectively. Also, the composite z-score in experiment [2] stood at 0.298.

In the case of `CO[C@H]1O[C@H](CO)[C@@H](OC(=O)Nc2ccc(C(F)(F)F)cc2)[C@H](OC(=O)Nc2ccccc2)[C@@H]1OC(=O)Nc1ccccc1`, the z-score in [1] is -0.744 (inactive); in experiment [3], 7.34 (inactive); in experiment [4] it was 1.01 (inactive); in [5], -0.886 (inactive); in experiment [6], 0.863 (inactive); in experiment [7], -0.143. The z-score in experiment [8] is 0.179 (inactive); in experiment [9] it was -0.513 (inactive); in experiment [10] it was -0.468. In experiment [2], this compound yielded a composite z-score of -0.407.

Consider `O=C1O[C@H](c2ccccc2)[C@H](c2ccccc2)N2[C@H]1[C@@H](C(=O)NC[C@H](O)c1ccccc1)[C@]1(C(=O)Nc3ccc(C#CC4=CCCCC4)cc31)[C@H]2c1ccc(O)cc1`, for which the z-score is 1.8 (inactive) in experiment [1]; 1.35 (inactive) in [3]; 0.393 (inactive) in experiment [4]; -0.693 (inactive) in experiment [5]; -0.521 (inactive) in experiment [6]; 1.98 in experiment [7]. The z-score was 2.08 (inactive) in experiment [8], 0.754 (inactive) in experiment [9] and -0.0561 in [10]. The same compound registered a composite z-score in experiment [2] of -0.0418.

Turning to `COCCOC(=O)N1C(=O)[C@@]2(c3cc(C#CCCO)ccc31)[C@H](C(=O)NC[C@H](O)c1ccccc1)[C@H]1C(=O)O[C@H](c3ccccc3)[C@H](c3ccccc3)N1[C@@H]2c1ccc(OCCO)cc1`, the z-score is 1.96 (inactive) in experiment [1]; 3.45 (inactive) in experiment [3]; 1.02 (inactive) in experiment [4]; -0.431 (inactive) in [5]; 0.212 (inactive) in experiment [6]; 0.568 in experiment [7]. In addition, the figures for the z-score in [8], in [9] and in [10] were 1.75 (inactive), 1.13 (inactive) and -0.0265, respectively. The same compound gave a composite z-score in experiment [2] of -0.0276.

These data come from PubChem BioAssay.
